Assay results taken from the supplement of paper PMC4466140.

target: AgAbp1; test: SPOT peptide array binding signal intensity (averaged, normalized) (arbitrary units (background-subtracted, floor 0; scale differs between SH3 domains)); higher = stronger binding of the SH3 domain to the peptide
Description: (§1)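 GST-tagged SH3 domains from S. cerevisiae (Sc), A. gossypii (Ag), C. albicans (Ca) and S. pombe (Sp) were incubated at 10 ug/ml overnight at 4 C on cellulose SPOT membranes carrying 292 synthetic 15-mer peptides mined from the S. cerevisiae proteome (cysteines replaced by serines). Binding was detected with anti-GST antibody, HRP secondary and chemiluminescence, quantified with Genespotter, and reported as normalized spot intensities averaged over biological replicates.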

Binder	SPOT peptide array binding signal intensity
RPVPPPPPMRTTTEG	18

target: AgBbc1; test: as above
Description: as §1

Binder	SPOT peptide array binding signal intensity
RPVPPPPPMRTTTEG	814

target: AgBem1-D1; test: as above
Description: as §1

Binder	SPOT peptide array binding signal intensity
RPVPPPPPMRTTTEG	201

target: AgBzz1-D1; test: as above
Description: as §1

Binder	SPOT peptide array binding signal intensity
RPVPPPPPMRTTTEG	156

target: AgBzz1-D2; test: as above
Description: as §1

Binder	SPOT peptide array binding signal intensity
RPVPPPPPMRTTTEG	14.5

target: AgCyk3; test: as above
Description: as §1

Binder	SPOT peptide array binding signal intensity
RPVPPPPPMRTTTEG	14

target: AgFus1; test: as above
Description: as §1

Binder	SPOT peptide array binding signal intensity
RPVPPPPPMRTTTEG	63

target: AgHof1; test: as above
Description: as §1

Binder	SPOT peptide array binding signal intensity
RPVPPPPPMRTTTEG	61.8

target: AgHse1; test: as above
Description: as §1

Binder	SPOT peptide array binding signal intensity
RPVPPPPPMRTTTEG	144

target: AgLsb1; test: as above
Description: as §1

Binder	SPOT peptide array binding signal intensity
RPVPPPPPMRTTTEG	303

target: AgLsb4; test: as above
Description: as §1

Binder	SPOT peptide array binding signal intensity
RPVPPPPPMRTTTEG	1760

target: AgMyo5; test: as above
Description: as §1

Binder	SPOT peptide array binding signal intensity
RPVPPPPPMRTTTEG	41.2

target: AgNbp2; test: as above
Description: as §1

Binder	SPOT peptide array binding signal intensity
RPVPPPPPMRTTTEG	3100

target: AgRvs167; test: as above
Description: as §1

Binder	SPOT peptide array binding signal intensity
RPVPPPPPMRTTTEG	1050

target: AgSho1; test: as above
Description: as §1

Binder	SPOT peptide array binding signal intensity
RPVPPPPPMRTTTEG	136

target: AgSla1-D1-D2; test: as above
Description: as §1

Binder	SPOT peptide array binding signal intensity
RPVPPPPPMRTTTEG	1

target: AgSla1-D3; test: as above
Description: as §1

Binder	SPOT peptide array binding signal intensity
RPVPPPPPMRTTTEG	108

target: CaAbp1-D1; test: as above
Description: as §1

Binder	SPOT peptide array binding signal intensity
RPVPPPPPMRTTTEG	364

target: CaAbp1-D2; test: as above
Description: as §1

Binder	SPOT peptide array binding signal intensity
RPVPPPPPMRTTTEG	60.5

target: CaBbc1; test: as above
Description: as §1

Binder	SPOT peptide array binding signal intensity
RPVPPPPPMRTTTEG	553

target: CaBem1-D1; test: as above
Description: as §1

Binder	SPOT peptide array binding signal intensity
RPVPPPPPMRTTTEG	166

target: CaBzz1-D1; test: as above
Description: as §1

Binder	SPOT peptide array binding signal intensity
RPVPPPPPMRTTTEG	3990

target: CaBzz1-D2; test: as above
Description: as §1

Binder	SPOT peptide array binding signal intensity
RPVPPPPPMRTTTEG	1260

target: CaCyk3; test: as above
Description: as §1

Binder	SPOT peptide array binding signal intensity
RPVPPPPPMRTTTEG	387

target: CaFus1; test: as above
Description: as §1

Binder	SPOT peptide array binding signal intensity
RPVPPPPPMRTTTEG	548

target: CaHof1; test: as above
Description: as §1

Binder	SPOT peptide array binding signal intensity
RPVPPPPPMRTTTEG	40

target: CaHse1; test: as above
Description: as §1

Binder	SPOT peptide array binding signal intensity
RPVPPPPPMRTTTEG	405

target: CaLsb1; test: as above
Description: as §1

Binder	SPOT peptide array binding signal intensity
RPVPPPPPMRTTTEG	1

target: CaLsb4; test: as above
Description: as §1

Binder	SPOT peptide array binding signal intensity
RPVPPPPPMRTTTEG	2480

target: CaMyo5; test: as above
Description: as §1

Binder	SPOT peptide array binding signal intensity
RPVPPPPPMRTTTEG	54

target: CaNbp2; test: as above
Description: as §1

Binder	SPOT peptide array binding signal intensity
RPVPPPPPMRTTTEG	1490

target: CaRvs167; test: as above
Description: as §1

Binder	SPOT peptide array binding signal intensity
RPVPPPPPMRTTTEG	1460

target: CaRvs167-3; test: as above
Description: as §1

Binder	SPOT peptide array binding signal intensity
RPVPPPPPMRTTTEG	0.75

target: CaSho1; test: as above
Description: as §1

Binder	SPOT peptide array binding signal intensity
RPVPPPPPMRTTTEG	650

target: CaSla1-D1-D2; test: as above
Description: as §1

Binder	SPOT peptide array binding signal intensity
RPVPPPPPMRTTTEG	1590

target: CaSla1-D3; test: as above
Description: as §1

Binder	SPOT peptide array binding signal intensity
RPVPPPPPMRTTTEG	928

target: ScAbp1; test: as above
Description: as §1

Binder	SPOT peptide array binding signal intensity
RPVPPPPPMRTTTEG	21

target: ScBbc1; test: as above
Description: as §1

Binder	SPOT peptide array binding signal intensity
RPVPPPPPMRTTTEG	64.8

target: ScBem1-D1; test: as above
Description: as §1

Binder	SPOT peptide array binding signal intensity
RPVPPPPPMRTTTEG	≤ 0

target: ScBzz1-D1; test: as above
Description: as §1

Binder	SPOT peptide array binding signal intensity
RPVPPPPPMRTTTEG	177

target: ScBzz1-D2; test: as above
Description: as §1

Binder	SPOT peptide array binding signal intensity
RPVPPPPPMRTTTEG	14.5

target: ScCyk3; test: as above
Description: as §1

Binder	SPOT peptide array binding signal intensity
RPVPPPPPMRTTTEG	8.5

target: ScFus1; test: as above
Description: as §1

Binder	SPOT peptide array binding signal intensity
RPVPPPPPMRTTTEG	180

target: ScHof1; test: as above
Description: as §1

Binder	SPOT peptide array binding signal intensity
RPVPPPPPMRTTTEG	46.2

target: ScHse1; test: as above
Description: as §1

Binder	SPOT peptide array binding signal intensity
RPVPPPPPMRTTTEG	63

target: ScLsb1; test: as above
Description: as §1

Binder	SPOT peptide array binding signal intensity
RPVPPPPPMRTTTEG	180

target: ScLsb2; test: as above
Description: as §1

Binder	SPOT peptide array binding signal intensity
RPVPPPPPMRTTTEG	434

target: ScLsb3; test: as above
Description: as §1

Binder	SPOT peptide array binding signal intensity
RPVPPPPPMRTTTEG	4080

target: ScLsb4; test: as above
Description: as §1

Binder	SPOT peptide array binding signal intensity
RPVPPPPPMRTTTEG	3130

target: ScMyo3; test: as above
Description: as §1

Binder	SPOT peptide array binding signal intensity
RPVPPPPPMRTTTEG	569

target: ScMyo5; test: as above
Description: as §1

Binder	SPOT peptide array binding signal intensity
RPVPPPPPMRTTTEG	239

target: ScNbp2; test: as above
Description: as §1

Binder	SPOT peptide array binding signal intensity
RPVPPPPPMRTTTEG	4580

target: ScPex13; test: as above
Description: as §1

Binder	SPOT peptide array binding signal intensity
RPVPPPPPMRTTTEG	1500

target: ScRvs167; test: as above
Description: as §1

Binder	SPOT peptide array binding signal intensity
RPVPPPPPMRTTTEG	3300

target: ScSho1; test: as above
Description: as §1

Binder	SPOT peptide array binding signal intensity
RPVPPPPPMRTTTEG	616

target: ScSla1-D1-D2; test: as above
Description: as §1

Binder	SPOT peptide array binding signal intensity
RPVPPPPPMRTTTEG	1870

target: ScSla1-D3; test: as above
Description: as §1

Binder	SPOT peptide array binding signal intensity
RPVPPPPPMRTTTEG	222

target: SpAbp1-D1; test: as above
Description: as §1

Binder	SPOT peptide array binding signal intensity
RPVPPPPPMRTTTEG	95.5

target: SpBbc1; test: as above
Description: as §1

Binder	SPOT peptide array binding signal intensity
RPVPPPPPMRTTTEG	40.5

target: SpBzz1-D1; test: as above
Description: as §1

Binder	SPOT peptide array binding signal intensity
RPVPPPPPMRTTTEG	1370

target: SpBzz1-D2; test: as above
Description: as §1

Binder	SPOT peptide array binding signal intensity
RPVPPPPPMRTTTEG	88

target: SpCyk3; test: as above
Description: as §1

Binder	SPOT peptide array binding signal intensity
RPVPPPPPMRTTTEG	112

target: SpHof1; test: as above
Description: as §1

Binder	SPOT peptide array binding signal intensity
RPVPPPPPMRTTTEG	111

target: SpHof1-2; test: as above
Description: as §1

Binder	SPOT peptide array binding signal intensity
RPVPPPPPMRTTTEG	110

target: SpHof1-3; test: as above
Description: as §1

Binder	SPOT peptide array binding signal intensity
RPVPPPPPMRTTTEG	966

target: SpHse1; test: as above
Description: as §1

Binder	SPOT peptide array binding signal intensity
RPVPPPPPMRTTTEG	147

target: SpLsb1; test: as above
Description: as §1

Binder	SPOT peptide array binding signal intensity
RPVPPPPPMRTTTEG	161

target: SpLsb4; test: as above
Description: as §1

Binder	SPOT peptide array binding signal intensity
RPVPPPPPMRTTTEG	4570

target: SpMyo1; test: as above
Description: as §1

Binder	SPOT peptide array binding signal intensity
RPVPPPPPMRTTTEG	333

target: SpNbp2; test: as above
Description: as §1

Binder	SPOT peptide array binding signal intensity
RPVPPPPPMRTTTEG	191

target: SpPex13; test: as above
Description: as §1

Binder	SPOT peptide array binding signal intensity
RPVPPPPPMRTTTEG	150

target: SpRvs167; test: as above
Description: as §1

Binder	SPOT peptide array binding signal intensity
RPVPPPPPMRTTTEG	2150

target: SpSla1-D1-D2; test: as above
Description: as §1

Binder	SPOT peptide array binding signal intensity
RPVPPPPPMRTTTEG	86

target: SpSla1-D3; test: as above
Description: as §1

Binder	SPOT peptide array binding signal intensity
RPVPPPPPMRTTTEG	33.5
